In the supplement of paper PMC10849652:
The full data set covers some 8,800 targets. This sample favours those with a hit. About 0.5% of all pairs of compound and target were hits. Unmarked numbers belong to inactive results.

Columns and labels:
Assay in all cases: log2 fold change, soluble protein after heating vs DMSO (PISA); higher = thermal stabilisation; K562 lysate, 10 uM; active = over 0.2 and 3.5 SD of the protein, either way, in both replicates (recomputed)
nilotinib = compound: Cc1cn(-c2cc(NC(=O)c3ccc(C)c(Nc4nccc(-c5cccnc5)n4)c3)cc(C(F)(F)F)c2)cn1 [nilotinib]
In short: (§1)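 A 30 min treatment with 10 μM compound was applied to crude K562 extract at 1 mg/mL protein in PBS pH 7.4 with 1 mM MgCl2. Heating for 3 min spanned 48°C-58°C, after which aliquots were pooled, adjusted to 0.5% NP-40 at 4°C and spun at 21,000xg for 90 min. TMTpro 16plex LC-MS/MS of the supernatant, with channel sums equalised, gave values recorded as log-two fold change in thermal stability against solvent controls, from duplicates.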

[1] = compound: Cc1nc(Nc2n[nH]c3c2CN(C(=O)N[C@H](CN(C)C)c2ccccc2)C3(C)C)c2sccc2n1
In short: as §1

dasatinib = compound: Cc1nc(Nc2ncc(C(=O)Nc3c(C)cccc3Cl)s2)cc(N2CCN(CCO)CC2)n1 [dasatinib]
In short: as §1

[2] = compound: Cc1ncc(-c2ccnc(Nc3ccc(S(C)(=O)=O)cc3)n2)n1C(C)C
In short: as §1

[3] = compound: Cn1cc(-c2ccc3c(c2)CCN3C(=O)Cc2cccc(C(F)(F)F)c2)c2c(N)ncnc21
In short: as §1

quisinostat = compound: Cn1cc(CNCC2CCN(c3ncc(C(=O)NO)cn3)CC2)c2ccccc21 [quisinostat]
In short: as §1

tipifarnib = compound: Cn1cncc1[C@@](N)(c1ccc(Cl)cc1)c1ccc2c(c1)c(-c1cccc(Cl)c1)cc(=O)n2C [tipifarnib]
In short: as §1

[4] = compound: NC(=O)Nc1cc(-c2cccc(F)c2)sc1C(=O)N[C@H]1CCCNC1
In short: as §1

[5] = compound: NC(=O)c1cnc(N[C@@H]2CCCC[C@@H]2N)nc1Nc1cccc(-n2nccn2)c1
In short: as §1

[6] = compound: NC1(c2ccc(-c3nc4ccn5c(=O)[nH]nc5c4cc3-c3ccccc3)cc2)CCC1
In short: as §1

[7] = compound: NCC(=O)Nc1ccc(-n2nc(C(F)(F)F)cc2-c2ccc3c(ccc4ccccc43)c2)cc1
In short: as §1

vorinostat = compound: O=C(CCCCCCC(=O)Nc1ccccc1)NO [vorinostat]
In short: as §1

silmitasertib = compound: O=C(O)c1ccc2c(c1)nc(Nc1cccc(Cl)c1)c1ccncc12 [silmitasertib]
In short: as §1

[8] = compound: O=C1NC(=O)C(c2cnc3ccccn23)=C1c1cn2c3c(cc(F)cc13)CN(C(=O)N1CCCCC1)CC2
In short: as §1

entospletinib = compound: c1cn2cc(-c3ccc4cn[nH]c4c3)nc(Nc3ccc(N4CCOCC4)cc3)c2n1 [entospletinib]
In short: as §1

UniProt O43865, sequence (O43865 whole entry, looked up): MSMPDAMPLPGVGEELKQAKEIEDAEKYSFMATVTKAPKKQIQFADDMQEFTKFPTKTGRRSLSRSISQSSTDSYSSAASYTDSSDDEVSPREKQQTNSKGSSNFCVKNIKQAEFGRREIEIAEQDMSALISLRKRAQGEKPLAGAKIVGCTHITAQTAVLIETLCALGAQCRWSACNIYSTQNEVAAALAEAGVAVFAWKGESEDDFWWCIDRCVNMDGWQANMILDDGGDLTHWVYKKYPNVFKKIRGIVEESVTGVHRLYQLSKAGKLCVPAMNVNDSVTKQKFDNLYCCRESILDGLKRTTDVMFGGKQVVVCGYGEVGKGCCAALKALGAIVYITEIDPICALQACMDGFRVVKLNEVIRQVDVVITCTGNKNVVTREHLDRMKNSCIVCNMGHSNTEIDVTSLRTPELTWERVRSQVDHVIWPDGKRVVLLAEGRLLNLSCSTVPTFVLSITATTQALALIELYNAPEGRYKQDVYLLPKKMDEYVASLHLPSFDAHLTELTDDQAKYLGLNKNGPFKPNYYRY
UniProt O14727, sequence (O14727 whole entry, looked up): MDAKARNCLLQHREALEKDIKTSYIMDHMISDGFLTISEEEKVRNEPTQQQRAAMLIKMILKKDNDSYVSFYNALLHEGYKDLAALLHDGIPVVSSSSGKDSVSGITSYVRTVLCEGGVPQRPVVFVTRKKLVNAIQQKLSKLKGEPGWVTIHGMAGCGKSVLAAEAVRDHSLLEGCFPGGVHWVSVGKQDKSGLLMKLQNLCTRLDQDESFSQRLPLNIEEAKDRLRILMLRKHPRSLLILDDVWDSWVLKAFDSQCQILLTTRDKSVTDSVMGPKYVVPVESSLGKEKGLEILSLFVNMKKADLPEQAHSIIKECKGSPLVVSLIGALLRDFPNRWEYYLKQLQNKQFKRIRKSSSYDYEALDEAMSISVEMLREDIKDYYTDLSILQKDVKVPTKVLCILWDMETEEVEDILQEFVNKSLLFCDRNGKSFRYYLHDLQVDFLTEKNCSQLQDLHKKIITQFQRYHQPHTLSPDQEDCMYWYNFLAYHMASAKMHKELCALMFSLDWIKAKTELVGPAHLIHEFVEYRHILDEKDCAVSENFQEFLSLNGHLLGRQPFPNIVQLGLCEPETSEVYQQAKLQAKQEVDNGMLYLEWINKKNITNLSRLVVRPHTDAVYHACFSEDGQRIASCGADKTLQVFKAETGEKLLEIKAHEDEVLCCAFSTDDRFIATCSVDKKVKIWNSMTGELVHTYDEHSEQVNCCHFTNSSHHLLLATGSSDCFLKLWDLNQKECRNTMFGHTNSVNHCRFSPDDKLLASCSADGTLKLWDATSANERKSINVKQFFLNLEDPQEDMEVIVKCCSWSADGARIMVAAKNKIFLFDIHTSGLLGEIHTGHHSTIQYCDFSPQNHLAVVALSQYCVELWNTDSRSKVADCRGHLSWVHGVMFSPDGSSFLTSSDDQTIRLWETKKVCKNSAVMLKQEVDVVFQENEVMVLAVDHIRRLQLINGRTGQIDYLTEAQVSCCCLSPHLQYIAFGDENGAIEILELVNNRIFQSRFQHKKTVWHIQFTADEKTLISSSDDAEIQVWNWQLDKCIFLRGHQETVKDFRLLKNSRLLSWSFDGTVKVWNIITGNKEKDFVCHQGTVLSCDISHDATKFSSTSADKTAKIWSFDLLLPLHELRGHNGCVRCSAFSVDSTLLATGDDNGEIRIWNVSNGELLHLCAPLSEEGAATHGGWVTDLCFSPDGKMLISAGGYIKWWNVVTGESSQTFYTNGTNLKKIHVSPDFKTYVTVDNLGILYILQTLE
UniProt P53396, sequence (P53396 whole entry, looked up): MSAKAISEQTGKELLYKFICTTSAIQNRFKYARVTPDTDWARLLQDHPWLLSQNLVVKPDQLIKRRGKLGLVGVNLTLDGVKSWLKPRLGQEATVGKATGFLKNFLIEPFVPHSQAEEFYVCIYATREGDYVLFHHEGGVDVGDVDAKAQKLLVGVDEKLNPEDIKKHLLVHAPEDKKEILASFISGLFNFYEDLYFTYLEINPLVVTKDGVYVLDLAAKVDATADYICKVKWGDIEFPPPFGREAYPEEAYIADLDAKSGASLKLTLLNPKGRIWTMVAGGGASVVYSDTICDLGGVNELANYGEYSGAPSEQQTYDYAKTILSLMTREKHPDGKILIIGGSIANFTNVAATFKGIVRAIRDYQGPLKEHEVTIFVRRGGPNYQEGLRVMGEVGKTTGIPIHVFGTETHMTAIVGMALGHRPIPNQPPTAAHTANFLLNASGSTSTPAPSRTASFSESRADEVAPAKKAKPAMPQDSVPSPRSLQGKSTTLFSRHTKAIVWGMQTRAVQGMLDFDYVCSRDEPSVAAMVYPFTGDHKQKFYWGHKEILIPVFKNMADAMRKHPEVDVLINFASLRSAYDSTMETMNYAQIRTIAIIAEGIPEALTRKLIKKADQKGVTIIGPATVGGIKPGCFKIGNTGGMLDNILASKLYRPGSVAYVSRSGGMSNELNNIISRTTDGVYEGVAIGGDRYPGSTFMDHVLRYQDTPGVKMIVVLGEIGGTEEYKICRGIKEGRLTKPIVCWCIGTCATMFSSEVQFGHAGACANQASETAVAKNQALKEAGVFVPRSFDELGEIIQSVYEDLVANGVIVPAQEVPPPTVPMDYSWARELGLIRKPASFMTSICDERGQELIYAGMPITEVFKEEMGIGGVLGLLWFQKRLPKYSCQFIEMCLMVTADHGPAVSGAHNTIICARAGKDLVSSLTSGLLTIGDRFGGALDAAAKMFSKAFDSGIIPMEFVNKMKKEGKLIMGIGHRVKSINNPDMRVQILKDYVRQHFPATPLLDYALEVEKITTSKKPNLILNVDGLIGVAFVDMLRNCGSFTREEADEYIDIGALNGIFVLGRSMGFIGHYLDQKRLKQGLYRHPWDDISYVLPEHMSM
UniProt Q9UKV3, sequence (Q9UKV3 whole entry, looked up): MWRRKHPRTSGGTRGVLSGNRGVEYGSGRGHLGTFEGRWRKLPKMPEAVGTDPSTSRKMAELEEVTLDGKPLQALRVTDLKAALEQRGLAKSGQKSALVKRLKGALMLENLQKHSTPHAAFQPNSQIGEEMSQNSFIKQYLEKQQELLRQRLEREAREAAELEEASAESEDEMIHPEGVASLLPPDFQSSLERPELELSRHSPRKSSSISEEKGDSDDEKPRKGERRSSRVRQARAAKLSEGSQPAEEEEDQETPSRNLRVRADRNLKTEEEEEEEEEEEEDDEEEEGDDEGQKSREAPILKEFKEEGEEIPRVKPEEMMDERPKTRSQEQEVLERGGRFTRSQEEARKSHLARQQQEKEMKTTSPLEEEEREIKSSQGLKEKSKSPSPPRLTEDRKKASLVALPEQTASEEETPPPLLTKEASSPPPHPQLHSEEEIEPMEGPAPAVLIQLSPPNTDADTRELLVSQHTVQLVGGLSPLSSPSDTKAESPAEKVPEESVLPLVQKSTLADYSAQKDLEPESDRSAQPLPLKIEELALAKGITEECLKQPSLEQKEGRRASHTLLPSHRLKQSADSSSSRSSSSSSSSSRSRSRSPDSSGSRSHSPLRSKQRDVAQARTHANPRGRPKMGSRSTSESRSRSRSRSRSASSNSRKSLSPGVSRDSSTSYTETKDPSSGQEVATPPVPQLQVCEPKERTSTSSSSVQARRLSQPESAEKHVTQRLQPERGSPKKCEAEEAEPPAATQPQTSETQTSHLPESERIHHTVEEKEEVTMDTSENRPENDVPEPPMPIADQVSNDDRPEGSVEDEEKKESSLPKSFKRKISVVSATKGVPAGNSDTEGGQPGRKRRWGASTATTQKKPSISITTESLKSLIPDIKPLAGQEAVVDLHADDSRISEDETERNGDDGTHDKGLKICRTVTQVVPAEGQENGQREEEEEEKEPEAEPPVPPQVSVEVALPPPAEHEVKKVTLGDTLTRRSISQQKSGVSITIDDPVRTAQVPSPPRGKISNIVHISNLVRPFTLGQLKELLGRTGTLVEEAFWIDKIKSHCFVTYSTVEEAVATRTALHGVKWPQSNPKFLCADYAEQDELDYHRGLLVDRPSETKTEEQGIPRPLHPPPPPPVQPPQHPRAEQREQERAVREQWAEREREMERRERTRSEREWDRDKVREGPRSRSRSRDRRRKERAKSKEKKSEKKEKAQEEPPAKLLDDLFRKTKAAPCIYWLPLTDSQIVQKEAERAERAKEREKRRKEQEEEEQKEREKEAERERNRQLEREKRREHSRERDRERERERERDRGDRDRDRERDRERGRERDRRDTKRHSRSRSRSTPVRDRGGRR
UniProt O43823, sequence (O43823 whole entry, looked up): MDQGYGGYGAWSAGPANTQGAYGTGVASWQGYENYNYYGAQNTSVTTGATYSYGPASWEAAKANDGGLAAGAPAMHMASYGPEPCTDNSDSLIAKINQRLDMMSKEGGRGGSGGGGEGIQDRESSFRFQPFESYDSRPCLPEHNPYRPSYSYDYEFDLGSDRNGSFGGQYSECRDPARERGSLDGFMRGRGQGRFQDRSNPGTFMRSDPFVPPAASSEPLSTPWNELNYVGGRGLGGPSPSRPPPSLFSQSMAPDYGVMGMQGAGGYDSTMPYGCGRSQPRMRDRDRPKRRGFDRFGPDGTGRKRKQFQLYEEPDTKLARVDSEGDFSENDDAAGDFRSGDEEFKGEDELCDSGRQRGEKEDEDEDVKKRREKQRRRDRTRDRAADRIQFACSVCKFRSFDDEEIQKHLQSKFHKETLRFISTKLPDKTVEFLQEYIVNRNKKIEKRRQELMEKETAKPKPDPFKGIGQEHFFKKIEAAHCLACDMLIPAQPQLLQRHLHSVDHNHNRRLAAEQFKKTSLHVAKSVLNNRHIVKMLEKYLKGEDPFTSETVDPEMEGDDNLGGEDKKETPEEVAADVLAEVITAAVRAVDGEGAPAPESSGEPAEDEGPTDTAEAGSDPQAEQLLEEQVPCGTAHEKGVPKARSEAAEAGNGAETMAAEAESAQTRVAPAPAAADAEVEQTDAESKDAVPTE

Target	log2 fold change (nilotinib)	log2 fold change [1]	log2 fold change (dasatinib)	log2 fold change [2]	log2 fold change [3]	log2 fold change (quisinostat)	log2 fold change (tipifarnib)	log2 fold change [4]	log2 fold change [5]	log2 fold change [6]	log2 fold change [7]	log2 fold change (vorinostat)	log2 fold change (silmitasertib)	log2 fold change [8]	log2 fold change (entospletinib)
AKAP8 (UniProt O43823)	-0.3 (active)	0.039	0.01	-0.001	0.006	-0.075	0.025	0.084	0.022	0.059	0.047	-0.095	0.019	0.023	-0.046
ARMCX3 (UniProt Q9UH62)	0.023	-0.028	-0.107	-0.003	0.067	-0.057	-0.008	0.04	0.008	-0.002	0.042	-0.279 (active)	0.036	-0.024	0.047
AK1 (UniProt P00568)	0.023	0.008	-0.038	0.015	0.011	0.118	0.056	0.004	0.003	0.009	0.005	0.075	0.001	-0.001	0.022
AIMP1 isoform 2 (UniProt Q12904)	-0.013	-0.016	-0.076	0.019	0.023	0.01	0.013	0.044	-0.011	0.001	-0.01	-0.235 (active)	0.02	0.007	0.02
ACLY (UniProt P53396)	-0.005	-0.016	-0.026	-0.005	0.021	0.002	0.016	-0.004	0.018	0.014	-0.008	-0.029	0.012	-0.018	0.014
ALG13 (UniProt Q9NP73)	0.089	-0.012	-0.044	0.218	0	-0.067	-0.036	-0.004	0.028	-0.009	-0.027	-0.339 (active)	-0.01	0.014	-0.082
ASCC2 (UniProt Q9H1I8)	-0.005	-0.029	-0.01	-0.018	0.026	-0.06	0.082	0.035	0.038	-0.023	-0.008	-0.048	0.077	0.026	-0.017
ACACA isoform 4 (UniProt Q13085)	-0.032	0.004	-0.037	0.028	0.043	-0.024	0.081	0.03	0.01	-0.019	-0.003	-0.449 (active)	0.016	-0.003	0.027
ACBD6 (UniProt Q9BR61)	-0.032	0.007	0.04	0.012	0.013	-0.017	0.013	-0.014	0.06	-0.04	-0.009	-0.298 (active)	0.003	0.028	-0.028
ANP32A (UniProt P39687)	-0.003	0.03	0.125	-0.011	-0.039	-0.006	0.002	-0.097	0.012	-0.359 (active)	-0.005	0.08	0.063	-0.027	0.026
ADD1 isoform 3 (UniProt P35611)	0.027	-0.005	0.007	-0.017	-0.012	-0.016	0.019	0.007	-0.015	0.011	-0.024	0.048	-0.012	-0.022	-0.014
APAF1 (UniProt O14727)	-0.013	0.116	-0.036	0.025	0.073	-0.091	-0.026	0.052	0	0.026	0.021	-0.292 (active)	0.032	0.057	0.032
ACSL1 (UniProt P33121)	-0.004	-0.002	-0.132	0.013	0.05	0.007	-0.013	0.034	-0.025	-0.04	-0.092	-0.221 (active)	0.138	-0.031	-0.027
AHCYL1 (UniProt O43865)	-0.077	-0.011	-0.015	0.021	0.02	-0.079	-0.001	0.066	-0.005	-0.087	0.021	-0.287 (active)	-0.021	0.045	-0.03
AFF1 isoform 2 (UniProt P51825)	-0.069	0.022	0.059	0.069	-0.043	-0.01	0.028	-0.005	0.194	0.008	0.019	-0.074	-0.046	-0.046	-0.064
ACIN1 isoform 5 (UniProt Q9UKV3)	0.017	-0.018	-0.012	0.001	0.008	0.011	0	-0.063	0.024	0.01	0.035	0.007	0.001	-0.012	-0.003
ARFGAP1 (UniProt Q8N6T3)	0.159	0.1	-0.03	-0.016	-0.043	-0.004	-0.475 (active)	0.063	-0.032	-0.111	0.063	0.253	-0.066	-0.12	0.038
ALKBH4 (UniProt Q9NXW9)	-0.053	-0.05	-0.028	-0.008	0.007	-0.01	0.023	0.023	-0.013	0.047	0.061	0.264 (active)	-0.032	-0.088	-0.012
ACTG1 (UniProt I3L4N8)	-0.068	0.104	0.055	-0.045	-0.171	0.032	0.11	-0.053	-0.033	-0.114	-0.131	0.358	-0.043	0.082	0.098
ABHD11 (UniProt Q8NFV4)	-0.001	-0.021	-0.005	-0.044	0.079	0.081	0.042	-0.016	0.04	-0.003	-0.001	0.195	0.324 (active)	0.003	0.05
APEX1 (UniProt P27695)	0.045	-0.037	0.002	-0.027	0.018	0.016	0.001	0.021	-0.011	-0.008	0.007	-0.15	0.026	-0.001	-0.002
